Screens from PubChem BioAssay.
This is one part of a sample in which hits are shown more often than they occur.
RMI-FANCM inh: disruptors of RMI1/RMI2 association with MM2 peptide – biochemical, fluorescence polarization, human, primary screen | RMI core complex with F-MM2 peptide; stronger effect = lower value | AID 1159607, 2016 | FP signal (polarization) at 33 µM | 70,000 compounds, 0.58% hits; in the data active means FP signal below about 40
* = called active by the depositor; ! = not confirmed by another sample.

SMILES	RMI-FANCM inh
COCc1cc(C)nc2oc(C(=O)c3ccccc3)c(N)c12	61
CCc1c2c(nc3sc(C(=O)Nc4ccc(-c5nc6ccccc6s5)cc4)c(N)c13)CC(C)(C)CC2=O	96
COc1ccc(C(c2c(C)[nH]c3ccccc23)c2c(C)[nH]c3ccccc23)c(OC)c1	16*
CC1=C(C)CC2C(=O)N(c3ccc(O)cc3)C(=O)C2C1 (configuration not stated)	59
CCOC(=O)c1cc(C#N)c(SCC(=O)Nc2ccc(C(C)=O)cc2)[nH]c1=O	55
COCCN1CCCc2ccc(NS(=O)(=O)Cc3cccc(C)c3)cc21	0*
O=C(CSc1nnc(NC(=O)c2ccc3ccccc3c2)s1)NCC1CCCO1 (configuration not stated)	59
O=C1c2cccc3cc([N+](=O)[O-])cc(c23)C(=O)N1CCc1ccccn1	45
O=c1cc(O)c2cc(Cl)ccc2o1	57
O=C(NCc1cccs1)C(=O)Nc1ccccc1[N+](=O)[O-]	54
O=C(OC[C@H]1O[C@H](OC(=O)c2cc(O)c(O)c(OC(=O)c3cc(O)c(O)c(O)c3)c2)[C@H](OC(=O)c2cc(O)c(O)c(OC(=O)c3cc(O)c(O)c(O)c3)c2)[C@@H](OC(=O)c2cc(O)c(O)c(OC(=O)c3cc(O)c(O)c(O)c3)c2)[C@@H]1OC(=O)c1cc(O)c(O)c(OC(=O)c2cc(O)c(O)c(O)c2)c1)c1cc(O)c(O)c(OC(=O)c2cc(O)c(O)c(O)c2)c1	29*
COc1ccccc1CNC(=O)Nc1c[nH]c2ccccc12	62
O=C(Nc1nc(-c2ccc(Br)cc2)cs1)c1ccc(Oc2ccc(C(=O)Nc3nc(-c4ccc(Br)cc4)cs3)cc2)cc1	58
Cc1ccc(S(=O)(=O)NCCCn2nc(-c3ccccc3)ccc2=O)s1	63
C=Cc1ccc(CSc2nccn3nc(-c4ccc(F)cc4)cc23)cc1	34*
CCn1cccc(-c2nnc(SCC(=O)N(C)c3ccccc3)n2C)c1=O	65
Cc1ccc(NCC(O)COc2cc(C)ccc2C(C)C)cc1 (configuration not stated)	63
N=C(N)c1ccc(OCCCCCOc2ccc(C(=N)N)cc2)cc1	-2*!
O=C1N=c2ccccc2=CC1=Cc1sc(=S)n(Cc2ccccc2)c1O	56
Oc1c(Br)cc(Br)cc1C=Nc1ccccc1F	-4*
O=C1c2cccc3c(Br)ccc(c23)C(=O)N1CCO	-1*
COc1ccc(N(Cc2ccccc2)C(=O)COc2ccc(C)cc2)cc1	64
Cc1cc(-c2ccccc2)nc(SCC(=O)Nc2cccc(C(F)(F)F)c2)n1	59
COc1cc(/C=N\N=C2/NC(=O)CCS2)cc(OC)c1	53
Cc1cc(N)n(C2CCS(=O)(=O)C2)n1 (configuration not stated)	55
SMILES	RMI-FANCM inh
COc1ccc2[nH]c(C(=O)NC3CCN(Cc4ccccc4)CC3)cc2c1	56
Oc1c(Br)cc(Br)cc1C=Nc1ccc(-c2ccccc2)cc1	43
Cc1ccc2c(c1)N(C(=O)Cn1nc3ccc(SC(C)(C)C)nn3c1=O)CCO2	64
N#Cc1c(N)sc2c1CCC2	50
O=C(/C=C/c1ccc(OC(F)(F)F)cc1)NCc1ccco1	56
COc1cc(C(=O)O/N=C\c2ccccc2OC(F)(F)F)cc(OC)c1OC	50
N#C/C(=C/c1ccc(-c2ccc(F)c(Cl)c2)o1)c1nc2ccccc2[nH]1	63
CCOC(=O)N1CCN(CC(O)COc2ccc(-c3ccccc3)cc2)CC1 (configuration not stated)	65
CC(C)(CC(=O)N1CCN(c2ccccc2)CC1)Sc1ccc(Cl)cc1	49
CC(=O)c1c(C)nn(-c2ccccc2)c1-c1ccccc1[N+](=O)[O-]	60
COc1ccc(CCN2CN=C(SCc3c(C)c(C)c(C)c(C)c3C)NC2)cc1OC	83
CN(C(=O)c1c(F)cccc1F)C1CCS(=O)(=O)C1 (configuration not stated)	53
O=C(CCS(=O)(=O)c1ccc(Cl)cc1)Nc1nnc(-c2ccc(F)cc2)o1	34*
CCCCCOc1ccc(C(=O)NN)cc1	55
O=c1[nH]c(=S)c2c(n1Cc1ccco1)CCCC2	63
CCOc1ccc(C)cc1S(=O)(=O)Nc1ccc2c(c1)N(C(=O)c1ccccc1)CCC2	74
O=C(NCCCN1CCCC1=O)C(=O)NC1CCCC1	56
Cc1c2c(n3c(nc4ccccc43)c1C#N)N(C(C)c1ccccc1)CC2 (configuration not stated)	79
Cc1coc(C)c1C(=O)O	57
COc1ccc(N2C(=O)c3ccc(C(=O)c4ccc5c(c4)C(=O)N(c4ccc(OC)cc4)C5=O)cc3C2=O)cc1	6*
Cn1ncc2c(NNS(=O)(=O)c3cc(C(F)(F)F)cc(C(F)(F)F)c3)ncnc21	52
O=C(OCCOc1ccc(Cl)cc1Cl)c1ccccc1Cl	57
O=C(Cc1csc(NC(=O)Nc2ccc(Cl)cc2)n1)Nc1ccc(F)c(Cl)c1	87
N#Cc1c(-c2ccc3c(c2)OCO3)cc(-c2ccccc2O)[nH]c1=O	76
O=Cc1ccc(C(=O)N2CCCC2)cc1	69
SMILES	RMI-FANCM inh
CCOC(=O)C1=C(C)N(c2ccc(F)cc2)C(=O)C1CC(=O)Nc1ccc(C(=O)OCC)cc1 (configuration not stated)	57
Cc1cc2cc(CNC(=O)c3ccccc3Br)ccc2n1C	55
Fc1ccc(N=Cc2ccc3c(c2)OCO3)cc1	54
N=C(N)c1ccc(N)cc1	55
NC(=O)C[n+]1ccc2ccccc2c1	12*
N#Cc1c(N=Cc2cc(Br)cc(Br)c2O)sc2c1CCCC2	53
O=c1ccc(-c2cccs2)nn1CCCNS(=O)(=O)c1cccc(Cl)c1Cl	77
O=C(CSc1nccn2nc(-c3ccc(Cl)cc3)cc12)Nc1ccc2c(c1)OCCO2	87
CC(=O)c1ccc(Cl)c(N=Cc2cc(Cl)cc(Cl)c2O)c1	34*
CCc1nn(C)c2c(=O)c(=O)c2n(C)[nH]1	32*
CC1CCc2oc3c(cc(NS(=O)(=O)c4ccc(Br)cc4)c4ccccc43)c2C1 (configuration not stated)	35
O=C(Nc1nc(-c2ccc(Br)s2)cs1)c1ccc2ncsc2c1	26*
CCC(NS(=O)(=O)c1ccc2c(c1)C(=O)c1ccccc1C2=O)C(=O)O (configuration not stated)	65
CCOC(=O)/C(C#N)=C/c1ccc(-c2cccs2)s1	82
CCCC(=O)NCCc1ccc2c(c1)CCCN2CCC	62
CCOc1ccccc1N=c1oc2c3c4c(cc2cc1C(=O)Nc1ccccc1OC)CCCN4CCC3	33*
Cc1ccc(S(=O)(=O)N=Cc2cccc([N+](=O)[O-])c2)cc1	61
O=[N+]([O-])c1ccc(N2N=NC3CCCC32N2CCOCC2)cc1 (configuration not stated)	56
CN1C(=O)OC(c2ccccc2)C1=O (configuration not stated)	59
Cc1cccc(CC(=O)NCC2CCN(C(C)C)CC2)c1	73
CCOc1cc(Cl)c(S(=O)(=O)n2cnc(C)c2)cc1Cl	58
Cc1cccc(C(=O)O)c1O	60
C[N+](C)(C)CCSSCC[N+](C)(C)C	59
CCC(=O)N1CCc2ccc(NS(=O)(=O)c3ccc(C(C)C)cc3)cc2C1	72
Cc1[nH]c2ccccc2c1C(c1ccco1)c1c(C)[nH]c2ccccc12	135
O=C(Nc1nnc(-c2ccc(Br)cc2)o1)c1ccccc1	64
CCOC(=O)c1nn(-c2ccc(OC)cc2)c(=O)c2c(NC(=O)c3c(OCC)ccc4ccccc34)scc12	64
